Only some compounds are listed: those with a hit (about 9.2% of all), similar ones and a draw of the others.
HPGD block: blocks human HPGD enzyme activity; purified HPGD, NADH fluorescence kinetic, PGE2 substrate; Potency, µM, for the others: at the top dose activity change, negative = inhibition, most hits filed as inhibitors; actives 4.3% (n = 150,000); note: % is set by controls: 0 for no effect and ±100 for the full control effect
Target sequence (P15428 whole entry, looked up): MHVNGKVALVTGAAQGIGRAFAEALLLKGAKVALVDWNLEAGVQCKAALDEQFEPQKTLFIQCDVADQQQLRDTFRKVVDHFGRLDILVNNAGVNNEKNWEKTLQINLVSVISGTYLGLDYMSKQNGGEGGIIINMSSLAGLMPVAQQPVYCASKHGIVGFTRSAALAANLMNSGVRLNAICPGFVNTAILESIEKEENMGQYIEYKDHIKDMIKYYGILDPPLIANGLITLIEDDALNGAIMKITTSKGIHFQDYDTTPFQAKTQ
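NADH formation kinetics: reaction with 30 uM PGE2 and 1 mM NAD+ (final), 20 nM enzyme, Tris-HCl pH 8 with Tween 20, after 15 min compound preincubation at room temperature. Fluorescence change, last versus first of five reads.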
ALDH1A1 block: ALDH1A1 (human) enzyme inhibition. Purified ALDH1A1, NADH fluorescence, propionaldehyde substrate. actives 7.3% (n = 220,000). Potency, µM (highest dose often 75.3 µM), without a hit: top-dose activity, negative = inhibition, hits mostly inhibitors. P00352;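 note: plate controls were no enzyme wells and a reference inhibitor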
HttQ103 aggreg: reduces HttQ103-GFP aggregates in PC12 cells. PC12 HttQ103-GFP aggregates, Acumen cytometry, 40 h. actives 1.1% (n = 220,000). AID 1688. Potency, µM (series often up to 46.1 µM), inactives show top-dose activity change, negative = inhibition, hits mostly inhibitors; active = well fitted curve in the direction sought with a large enough effect; inconclusive = small, poorly fitted or top-dose-only effect, or another doubt; inactive = no such curve, though single readings can be large; an effect the other way counts as inactive or inconclusive; note: % is set by controls: 0 for no effect and ±100 for the full control effect; nearly all actives have a fitted effect of over 60% in size
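Aggregates are detected as GFP objects 1–25 µm with signal 6 STDEV over background in lysates of induced PC12 cells. These carry Huntingtin exon 1 with 103 glutamines fused to GFP under an ecdysone promoter; compounds titrated.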
KDM4E inh: JMJD2E (human) inhibition; B2RXH2; JMJD2E catalytic domain, FDH-coupled NADH fluorescence (FDH is formaldehyde dehydrogenase); Potency, µM (top dose mostly 57.1 µM), inactives show at the highest dose activity change, negative = inhibition, usual class: inhibitors; actives 1.6% (n = 230,000);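 note: 0% = wells with enzyme and -100% = buffer wells without enzyme; nearly all actives have a fitted effect of over 50% in size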
LMNA splice mod: LMNA splicing modulation; Potency, µM (top dose mostly 46.1 µM), for inactives: top-dose ratio change, negative = inhibition, most hits filed as inhibitors; AID 1487; HeLa LMNA splicing GFP/RFP minigene ratio, 48 h; actives 0.01% (n = 200,000); active = well fitted inhibition curve with a large enough effect in the signal ratio, with a control signal flat, not every such curve was filed as active; inconclusive = small, poorly fitted or top-dose-only effect, or effect the other way, or a change in a side signal; the % refers to the signal ratio; note: % is set by controls: 0 for no effect and ±100 for the full control effect
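S3 HeLa stable clones carrying a lamin A-EGFP splicing minigene plus DsRed2 were seeded at 600 cells/well in Opti-MEM with 2% FBS, pin-dosed and incubated 48 h at 37°C. Acumen cytometry (488 nm) gave the GFP/RFP total-intensity ratio.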
HTT ATP protect: cytoprotection in Huntington HTT-Q103 PC12 cell model; PC12 HTT-Q103 induced, cytoprotection, ATP luminescence, 40 h; Potency, µM (series often up to 56.4 µM), for the others: cytoprotection (ATP increase), hits mostly activators; actives 0.14% (n = 230,000); AID 1471; active = well fitted curve in the direction sought with a large enough effect; inconclusive = small, poorly fitted or top-dose-only effect, or another doubt; inactive = no such curve, though single readings can be large; an effect the other way counts as inactive or inconclusive; note: % of control where 0% means no effect; nearly all actives have a fitted effect of over 45% in size
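Compounds added alongside 100 nM tebufenozide, which induces toxic Q103 huntingtin exon 1-GFP in stable PC12 cells; surviving cells quantified by luminescent ATP measurement. Medium: phenol red-free DMEM, 5% equine and 5% calf serum.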
* marks the source's active call; other numbers are inactive results; [ ] = another dose, or the depositor's remark. Unless noted, calls come from the whole dose curve; as a rule, active = well fitted inhibition curve with a large enough effect (not every such curve was filed as active); inconclusive = small, poorly fitted or top-dose-only effect, or another doubt; inactive = no such curve, though single readings can be large or run the other way. Potency is the fitted concentration of half-maximal effect.

`CO[C@@H]1/C=C\O[C@]2(C)Oc3c(C)c(O)c4c(O)c(cc(O)c4c3C2=O)NC(=O)/C(C)=C\C=C/[C@H](C)[C@@H](O)[C@H](C)[C@H](O)[C@H](C)[C@H](OC(C)=O)[C@@H]1C` gave HTT ATP protect -4%[10 µM].
`CCn1c(N)c(C(=O)NCc2cccnc2)sc1=S` gave HPGD block -6%, ALDH1A1 block 1%, HttQ103 aggreg 17%, KDM4E inh -8%, LMNA splice mod -1% and HTT ATP protect -15%.
Screening c1ccc(-c2nc(-c3cccs3)c(NC3CCCCC3)o2)cc1 returned HPGD block -10%, ALDH1A1 block 2%, KDM4E inh -7% and HTT ATP protect -10%.
For CCCOc1ccc(N2C(=O)CC(SC(=N)N3N=C(c4ccccc4)CC3c3ccccc3)C2=O)cc1 (configuration not stated) the results were ALDH1A1 block inconclusive, HttQ103 aggreg -21%, KDM4E inh inconclusive and HTT ATP protect -93%.
Screening COc1ccc(NC(=O)C(=O)N/N=C/c2cc(C)n(-c3cccc(Cl)c3Cl)c2C)c(OC)c1 returned HPGD block inconclusive, ALDH1A1 block 32µM*, HttQ103 aggreg -8%, KDM4E inh inconclusive, LMNA splice mod -15% and HTT ATP protect -3%.
CCN1C(C)=C(C(=O)OC)C(c2ccccc2)N2C(=O)[C@](O)(C(=O)OC)C(c3ccccc3)C(C(C)=O)=C12 (some centres not stated) was read as ALDH1A1 block 5%[13.5 µM] and HTT ATP protect inconclusive.
COc1cc(C(=O)N(CCCN(C)C)c2nc3c(OC)cccc3s2)cc(OC)c1OC was read as LMNA splice mod 0%[46 µM].
`Cc1occc1C(=O)NCCCCc1ccccc1` gave HPGD block 20µM*, ALDH1A1 block 18µM*, HttQ103 aggreg -18%, KDM4E inh 1%, LMNA splice mod 11% and HTT ATP protect -13%.
Screening O=C(C1=C[C@@H](C2CCCCC2)C[C@@H](OCCCCO)O1)N1CCN(Cc2ccccc2)CC1 returned ALDH1A1 block 16µM*, HttQ103 aggreg 11%[9.22 µM], KDM4E inh -4% and HTT ATP protect 12%[10 µM].
`S=c1[nH]nc(C2CCCCC2)n1/N=C/c1ccccn1` gave ALDH1A1 block 3.5µM*, HttQ103 aggreg -9%[9.22 µM], KDM4E inh -2% and HTT ATP protect -17%[10 µM].
For CCN(CC)c1ccc(NC(=O)CCS(=O)(=O)c2cc3c(cc2Cl)NC(=O)CO3)c(C)c1 the results were LMNA splice mod -23%[46 µM].
Nn1c(Cc2cccc3ccccc23)nnc1SCCOc1ccc(Br)cc1 was read as HPGD block 14µM*, ALDH1A1 block inconclusive, HttQ103 aggreg 6%, KDM4E inh -2%, LMNA splice mod inconclusive and HTT ATP protect -11%[10 µM].
Screening CC(C)CN1CCC2(CC1)CCN(C(=O)c1csnn1)CC2 returned HPGD block -2%, ALDH1A1 block 5% and HTT ATP protect 15%.
For CCC(Sc1nc2ccccc2c2nc(CCc3c(C)n[nH]c3C)nn12)C(=O)Nc1ccc(OC)cc1 (configuration not stated) the results were LMNA splice mod 17%[46 µM].
For CCN(CC)C(=O)CSc1nc2ccc(NC(=O)CSc3nccn3C)cc2s1 the results were HPGD block 32µM*, ALDH1A1 block inconclusive, HttQ103 aggreg -22%, KDM4E inh 2%, LMNA splice mod inconclusive and HTT ATP protect -24%[10 µM].
CC(=O)N(c1ccccc1)C1SC(=O)N(c2ccccc2)C1=O (configuration not stated) was read as HPGD block -15%, ALDH1A1 block 0.63µM*, HttQ103 aggreg 22%, KDM4E inh 0%, LMNA splice mod 14% and HTT ATP protect 2%[10 µM].

Screening results as filed in PubChem BioAssay.
